# In ChEMBL document CHEMBL1961873, “Compounds: GSK PKIS; Assays: Nanosyn kinase panel” (2012):
# Experiments:
# [1] = molecular target: Tyrosine-protein kinase receptor UFO (Homo sapiens) (UniProt P30530); settings: at 1 µM
# [2] = molecular target: Tyrosine-protein kinase Blk (Homo sapiens) (UniProt P51451); settings: at 0.1 µM
# [3] = molecular target: Tyrosine-protein kinase Blk (Homo sapiens) (UniProt P51451); settings: at 1 µM
# [4] = molecular target: T1, Cytoplasmic tyrosine-protein kinase BMX (Homo sapiens) (UniProt P51813); settings: at 0.1 µM
# T1 sequence (whole entry): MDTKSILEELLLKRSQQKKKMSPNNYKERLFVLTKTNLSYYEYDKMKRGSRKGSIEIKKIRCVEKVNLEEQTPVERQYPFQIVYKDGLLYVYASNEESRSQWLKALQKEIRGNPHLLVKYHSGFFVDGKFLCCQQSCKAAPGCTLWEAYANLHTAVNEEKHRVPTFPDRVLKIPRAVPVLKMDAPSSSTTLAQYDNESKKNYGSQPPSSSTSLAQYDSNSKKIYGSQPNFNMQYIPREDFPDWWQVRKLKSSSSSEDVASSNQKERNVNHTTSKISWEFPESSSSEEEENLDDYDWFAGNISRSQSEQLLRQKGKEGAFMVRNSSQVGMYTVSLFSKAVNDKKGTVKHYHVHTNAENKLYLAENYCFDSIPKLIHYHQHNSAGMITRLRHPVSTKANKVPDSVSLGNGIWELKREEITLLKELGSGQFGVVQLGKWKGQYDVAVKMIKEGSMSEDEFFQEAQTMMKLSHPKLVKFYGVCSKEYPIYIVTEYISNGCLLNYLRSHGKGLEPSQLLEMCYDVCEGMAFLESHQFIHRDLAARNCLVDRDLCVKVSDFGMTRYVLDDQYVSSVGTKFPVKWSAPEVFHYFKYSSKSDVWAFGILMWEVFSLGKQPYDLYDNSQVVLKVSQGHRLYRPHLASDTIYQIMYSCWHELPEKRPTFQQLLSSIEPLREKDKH
# [5] = molecular target: T1, Cytoplasmic tyrosine-protein kinase BMX (Homo sapiens); settings: at 1 µM
# [6] = molecular target: Protein-tyrosine kinase 6 (Homo sapiens) (UniProt Q13882); settings: at 0.1 µM
# Chain of Protein-tyrosine kinase 6 (Homo sapiens) (Q13882 whole entry, looked up): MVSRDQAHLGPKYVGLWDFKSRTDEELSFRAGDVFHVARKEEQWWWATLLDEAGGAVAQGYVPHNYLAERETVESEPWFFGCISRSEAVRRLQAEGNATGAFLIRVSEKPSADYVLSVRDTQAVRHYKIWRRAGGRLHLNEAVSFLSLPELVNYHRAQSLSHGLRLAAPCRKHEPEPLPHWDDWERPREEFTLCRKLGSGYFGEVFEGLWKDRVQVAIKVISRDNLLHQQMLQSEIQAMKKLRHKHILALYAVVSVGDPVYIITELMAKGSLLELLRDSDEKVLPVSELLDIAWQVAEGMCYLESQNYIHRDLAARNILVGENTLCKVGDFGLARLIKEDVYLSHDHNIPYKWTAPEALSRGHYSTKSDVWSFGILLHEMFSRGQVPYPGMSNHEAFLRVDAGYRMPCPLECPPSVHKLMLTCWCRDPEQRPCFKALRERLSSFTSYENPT
# [7] = molecular target: Protein-tyrosine kinase 6 (Homo sapiens) (UniProt Q13882); settings: at 1 µM
# [8] = molecular target: Tyrosine-protein kinase BTK (Homo sapiens) (UniProt Q06187); settings: at 0.1 µM
# Chain of Tyrosine-protein kinase BTK (Homo sapiens) (Q06187 whole entry): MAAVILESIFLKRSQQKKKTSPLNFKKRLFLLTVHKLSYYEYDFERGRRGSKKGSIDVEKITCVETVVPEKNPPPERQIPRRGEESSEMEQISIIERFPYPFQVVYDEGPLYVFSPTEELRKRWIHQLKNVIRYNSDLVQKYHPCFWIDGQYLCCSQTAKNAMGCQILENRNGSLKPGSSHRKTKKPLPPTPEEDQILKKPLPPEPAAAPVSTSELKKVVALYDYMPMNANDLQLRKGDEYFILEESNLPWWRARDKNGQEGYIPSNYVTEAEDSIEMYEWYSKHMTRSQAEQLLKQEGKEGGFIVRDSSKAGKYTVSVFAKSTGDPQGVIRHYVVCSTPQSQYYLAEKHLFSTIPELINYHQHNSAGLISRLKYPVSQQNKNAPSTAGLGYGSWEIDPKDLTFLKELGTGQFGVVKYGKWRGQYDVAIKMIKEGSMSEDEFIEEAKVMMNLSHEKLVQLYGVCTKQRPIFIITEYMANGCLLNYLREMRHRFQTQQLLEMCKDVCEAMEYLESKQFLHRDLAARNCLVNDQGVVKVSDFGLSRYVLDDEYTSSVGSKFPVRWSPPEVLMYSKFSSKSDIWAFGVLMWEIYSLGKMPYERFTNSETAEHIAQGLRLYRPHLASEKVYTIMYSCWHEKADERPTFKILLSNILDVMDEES
# [9] = molecular target: Tyrosine-protein kinase BTK (Homo sapiens) (UniProt Q06187); settings: at 1 µM
# [10] = molecular target: Tyrosine-protein kinase CSK (Homo sapiens) (UniProt P41240); settings: at 0.1 µM;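 also: value given is the averaged percent inhibition of CSK kinase activity, from the GSK PKIS kinase inhibitor set screening panel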
# Chain of Tyrosine-protein kinase CSK (Homo sapiens) (P41240 2-450 limits assumed): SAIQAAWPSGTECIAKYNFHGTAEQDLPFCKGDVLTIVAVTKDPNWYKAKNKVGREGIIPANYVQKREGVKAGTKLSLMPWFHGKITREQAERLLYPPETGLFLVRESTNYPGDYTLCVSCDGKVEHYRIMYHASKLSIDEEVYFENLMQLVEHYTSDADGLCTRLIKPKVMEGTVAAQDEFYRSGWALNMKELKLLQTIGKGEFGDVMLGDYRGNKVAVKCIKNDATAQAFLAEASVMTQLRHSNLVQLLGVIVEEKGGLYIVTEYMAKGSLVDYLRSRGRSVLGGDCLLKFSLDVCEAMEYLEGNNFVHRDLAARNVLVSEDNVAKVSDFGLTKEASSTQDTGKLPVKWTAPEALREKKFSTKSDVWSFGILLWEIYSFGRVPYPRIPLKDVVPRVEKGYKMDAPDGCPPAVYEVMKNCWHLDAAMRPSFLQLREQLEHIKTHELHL
# Chain of Tyrosine-protein kinase Blk (Homo sapiens) (P51451 2-505 limits assumed): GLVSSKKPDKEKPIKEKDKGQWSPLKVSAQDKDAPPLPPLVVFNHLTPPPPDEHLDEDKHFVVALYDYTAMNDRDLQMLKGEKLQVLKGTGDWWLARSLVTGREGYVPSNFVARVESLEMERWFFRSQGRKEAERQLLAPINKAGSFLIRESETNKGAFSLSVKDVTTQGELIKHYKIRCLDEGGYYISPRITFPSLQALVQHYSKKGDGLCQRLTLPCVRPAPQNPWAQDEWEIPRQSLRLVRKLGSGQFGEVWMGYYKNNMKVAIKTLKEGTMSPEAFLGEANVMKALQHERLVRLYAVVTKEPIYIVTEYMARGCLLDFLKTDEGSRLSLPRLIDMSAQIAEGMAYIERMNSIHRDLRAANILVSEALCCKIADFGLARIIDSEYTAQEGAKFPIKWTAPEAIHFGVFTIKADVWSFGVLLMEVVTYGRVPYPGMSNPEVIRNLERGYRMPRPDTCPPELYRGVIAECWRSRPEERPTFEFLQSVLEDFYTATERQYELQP
# Chain of Tyrosine-protein kinase receptor UFO (Homo sapiens) (P30530 whole entry): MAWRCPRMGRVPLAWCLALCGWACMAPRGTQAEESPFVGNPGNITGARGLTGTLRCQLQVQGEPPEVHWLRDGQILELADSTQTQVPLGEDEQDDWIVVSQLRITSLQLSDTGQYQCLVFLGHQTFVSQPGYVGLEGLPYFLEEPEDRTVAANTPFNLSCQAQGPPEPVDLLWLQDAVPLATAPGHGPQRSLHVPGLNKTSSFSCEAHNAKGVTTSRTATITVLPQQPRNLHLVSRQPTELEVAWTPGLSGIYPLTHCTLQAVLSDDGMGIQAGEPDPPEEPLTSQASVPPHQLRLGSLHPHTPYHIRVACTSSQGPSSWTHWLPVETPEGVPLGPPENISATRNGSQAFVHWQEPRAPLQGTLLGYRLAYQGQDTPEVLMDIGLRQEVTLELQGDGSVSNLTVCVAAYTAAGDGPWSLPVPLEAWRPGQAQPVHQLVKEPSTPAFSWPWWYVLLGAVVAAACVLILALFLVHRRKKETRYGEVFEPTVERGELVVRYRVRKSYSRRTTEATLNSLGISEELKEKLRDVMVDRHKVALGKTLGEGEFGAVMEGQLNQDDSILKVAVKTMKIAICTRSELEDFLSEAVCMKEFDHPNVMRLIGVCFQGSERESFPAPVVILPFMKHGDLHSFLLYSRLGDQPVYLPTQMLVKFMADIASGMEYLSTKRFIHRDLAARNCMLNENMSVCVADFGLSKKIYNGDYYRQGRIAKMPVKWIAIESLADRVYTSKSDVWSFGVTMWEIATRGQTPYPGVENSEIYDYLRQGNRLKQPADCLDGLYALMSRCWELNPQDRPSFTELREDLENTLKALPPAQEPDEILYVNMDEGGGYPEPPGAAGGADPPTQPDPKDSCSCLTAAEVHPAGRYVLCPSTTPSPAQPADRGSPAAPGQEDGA
Structure (SMILES),inhibition [1],inhibition [2],inhibition [3],inhibition [4],inhibition [5],inhibition [6],inhibition [7],inhibition [8],inhibition [9],inhibition [10]
COc1cccc(/C=N/Nc2ncnc3c2cnn3-c2cccc(OC)c2)c1,-4.88%,1.56%,4.98%,2.16%,5.64%,2.5%,5.61%,-0.27%,-1.35%,2.79%
NCc1ccc(-n2c(-c3nonc3N)nc3cnccc32)cc1,-1.85%,3.21%,4.2%,5.93%,4.77%,5.04%,5.62%,-0.77%,0.66%,3.09%
COc1cc(Nc2ncc3c(C)nc(-c4cccc(C(F)(F)F)c4)n3n2)cc(OC)c1OC,-0.36%,3.39%,25.1%,-0.78%,11.9%,3.48%,5.36%,2.11%,4.31%,4.48%
FC(F)(F)c1cccc(Nc2nccc(-c3cnn4nc(-c5ccccc5)ccc34)n2)c1,-4.33%,0.07%,-0.26%,1.76%,0.63%,-1.81%,2.26%,0.03%,-0.49%,4.19%
O=C(NCC1CC1)c1ccc(-c2cccc(C(=O)NC3CC3)c2)cc1,-0.85%,1.41%,3.43%,-3.65%,3.29%,0.45%,3.3%,1.12%,1.69%,1.29%
COc1cc(C)c(N(C)C(=O)CN(C)C)cc1Nc1nc(Nc2cccc(F)c2C(N)=O)c2cc[nH]c2n1,3.71%,-3.28%,-1.84%,-1.82%,2.46%,0.54%,1.53%,-1.73%,-2.02%,1.1%
NC(=O)c1cc(-c2ccc(F)cc2)cc(-c2ccncc2)c1N,-4.61%,2.33%,4.55%,7.08%,7.6%,3.05%,5.71%,0.21%,-0.9%,0.77%
CCS(=O)(=O)c1ccc(OC)c(Nc2ncc(-c3ccccc3Cl)o2)c1,1.78%,2.51%,15.7%,-1.76%,3.11%,-0.35%,5.66%,2.72%,2.31%,1.15%
Clc1ccc(CNc2nccc(-c3cnn4ncccc34)n2)cc1,2.45%,1.31%,3.34%,-1.56%,2.62%,0.74%,3.52%,0.65%,1.7%,3.92%
COc1ccc2ncn(-c3cc(O[C@H](C)c4ccccc4Cl)c(C(N)=O)s3)c2c1,-8.67%,-1.08%,-2.12%,3.14%,4.61%,-0.06%,4.71%,-4.3%,-3.34%,4.64%
Cc1ccc(C(=O)NC(C)C)cc1-c1ccc(C(=O)NCC2CC2)cc1,4.77%,-1.25%,-1.6%,-4.33%,-4.09%,-3.3%,-4.09%,-0.46%,-1.32%,-7.18%
C#Cc1cccc(Nc2ncnc3ccc(OCCCCNCCS(C)(=O)=O)cc23)c1,-7.98%,2.28%,3.96%,3.24%,5.57%,6.2%,10.2%,-3.76%,1.2%,3.24%
COc1cc(Nc2ncc3c(C)nc(-c4cccc(Oc5ccccc5)c4)n3n2)cc(OC)c1OC,4.22%,0.63%,4.56%,0.46%,4.17%,1.26%,1.89%,1.08%,1.57%,4.01%
CN(C)CCOc1ccc(-c2cc(-c3ccc4c(c3)CCC4=NO)c(-c3ccncc3)o2)cc1,2.27%,-0.19%,6.21%,-1.43%,1.43%,1.76%,15%,0.42%,2.57%,-2.53%
C[C@@H](Oc1cc(-n2cnc3ccc(OCC4CCN(C)CC4)cc32)sc1C(N)=O)c1ccccc1Cl,3.11%,2.92%,10.4%,0.11%,2.71%,5.93%,6.07%,0%,0.95%,5.15%
O=C(Nc1n[nH]c2cc(-c3ccccc3)ccc12)C1CC1,-6.73%,1.88%,6.79%,4.11%,4.88%,2.71%,6.62%,1.13%,2.12%,2.97%
COc1cc2ncn(-c3cc(OCCc4ccccc4)c(C(N)=O)s3)c2cc1OC,-2.35%,1.59%,6.17%,-0.54%,3.43%,-0.83%,4.33%,1.12%,0.02%,2.97%

Structure (SMILES),inhibition [1],inhibition [2],inhibition [3],inhibition [4],inhibition [5],inhibition [6],inhibition [7],inhibition [8],inhibition [9],inhibition [10]
NS(=O)(=O)c1ccc(N/N=C2\C(=O)Nc3ccc(C(=O)NCCCn4ccnc4)cc32)cc1,3.27%,2.75%,12.2%,10.2%,8.26%,4.87%,6.65%,-1.04%,0.06%,2.76%
CNC(=O)c1cncc(/C=C/c2c(C)cccc2C)c1,3.27%,-1.68%,16.2%,6.81%,42.4%,13.4%,61.9%,-1.07%,7.27%,5.83%
O=C(Nc1ccc(Oc2ccc3[nH]c(NC(=O)c4ccccc4)nc3c2)cc1)Nc1cc(C(F)(F)F)ccc1F,19.2%,2.56%,4.59%,1.13%,2.54%,3.52%,8.39%,0.7%,3.03%,2.64%
COc1cccc(-n2cnc3c(N/N=C/c4ccncc4)ncnc32)c1,-2.08%,-0.3%,15.8%,-0.75%,16.1%,0.43%,15.2%,-2.61%,-2.79%,1.91%
CCC(=O)Nc1ccc(C)c(-c2ccc(C(=O)NCC3CC3)cc2)c1,-3.83%,1.71%,3.32%,1.57%,3.88%,4.7%,5.22%,-0.35%,0.22%,2.98%
C/C(Nc1ccc(S(N)(=O)=O)cc1)=C1/C(=O)Nc2ccccc21,10.5%,-0.72%,12%,-4.07%,-0.17%,-2.78%,-1.43%,-2.32%,-1.09%,-5.47%
NS(=O)(=O)c1ccc(Nc2cc(-c3ccc(O)c(F)c3)n[nH]2)cc1,1.05%,-1.01%,12.1%,-5.24%,-1.41%,-4.55%,-9.05%,-1.3%,-0.82%,-8.87%
Nc1nccc(-c2c(-c3ccc(F)cc3)ncn2C2CCC(O)CC2)n1 (centres undefined),6.29%,0.25%,5.98%,-2.32%,3.78%,1.95%,14%,-0.78%,1.08%,-1.06%
Cc1ccc(C(=O)NC2CCC2)cc1-c1ccc(C(=O)NCC2CC2)cc1,-1.14%,2.1%,1.49%,8.25%,2.61%,1.28%,1.95%,0.87%,0.88%,-0.66%
CS(=O)(=O)CCNCc1ccc(-c2ccc3ncnc(Nc4ccc(OCc5ccccc5)c(Br)c4)c3c2)o1,-7.91%,-0.29%,3.05%,3.44%,0.49%,4.61%,11.8%,-3.57%,-0.34%,0.44%
COc1ccc2cc(-c3c(-c4ccncc4)nc(-c4ccc(S(C)(=O)=O)cc4C)n3C)ccc2c1,-4.46%,3.03%,7.1%,5.32%,3.88%,29%,85%,-2.49%,0.28%,3.76%
c1ccc(-c2n[nH]cc2-c2ccnc(-c3ccc(OCCN4CCOCC4)cc3)c2)nc1,10.8%,1.62%,1.61%,2.19%,0.44%,-5.63%,-2.62%,0.21%,6.66%,-3.84%
Fc1ccc(-c2ncn(C3CCNCC3)c2-c2ccnc(Oc3ccc4c(c3)OCO4)n2)cc1,-5.79%,4.26%,5.32%,5.5%,5.87%,4.19%,5.5%,-0.46%,0.77%,3.85%
NC(=O)c1ccc(Oc2nccc(-c3c(-c4ccc(F)cc4)ncn3C3CCNCC3)n2)cc1,-8.36%,3.48%,3.04%,5.3%,7.95%,3.36%,6.07%,-0.49%,0.73%,3.03%
Cc1nnc(-c2ccc(C)c(-c3ccc(C(=O)NCc4ccc(Cl)cc4)cc3)c2)o1,-7.1%,-0.28%,0.7%,2.05%,1.64%,2.2%,6.8%,-1.06%,-4.02%,3.38%
Fc1ccc(-c2nc3n(c2-c2ccncc2)CCS3)cc1,-3.95%,,-0.49%,2.02%,4.87%,-1.54%,4.07%,-2.44%,-3.5%,7.37%
O=C1NC(=O)C(c2cccc(Cl)c2)=C1Nc1ccc(Cl)c(C(=O)O)c1,-3.02%,2.33%,0.47%,8.42%,2.62%,3.64%,5.12%,-0.87%,0.33%,1.29%
